# High-throughput results as filed in PubChem BioAssay.
# Only some compounds are listed: those with a hit (about 0.35% of all), similar ones and a draw of the others.
# Rtt109 Vps75 = C. albicans Rtt109 histone acetyltransferase inhibition; Q5AAJ8; purified Rtt109/Vps75, ThioGlo CoA-SH fluorescence, 4 h; inhibition, % at 34.9 µM; 330,000 compounds, 0.16% hits;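 active = inhibition of at least 50% in every replicate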
# ERAP1 HTS inh = blocks human ERAP1 aminopeptidase activity; recombinant ERAP1, Leu-AMC fluorescence, 60 min; AID 652197; Q9NZ08; 340,000 compounds, 0.15% hits; inhibition, % at 10.7 µM;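 active = mean replicate inhibition of at least 30%, or all replicates individually reaching that 30% level; inactive = mean below 30% and not every replicate reaching it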;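 note: 0% = neutral control wells and 100% = L-leucinethiol positive control wells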
# Target sequence (Q9NZ08 whole entry, looked up): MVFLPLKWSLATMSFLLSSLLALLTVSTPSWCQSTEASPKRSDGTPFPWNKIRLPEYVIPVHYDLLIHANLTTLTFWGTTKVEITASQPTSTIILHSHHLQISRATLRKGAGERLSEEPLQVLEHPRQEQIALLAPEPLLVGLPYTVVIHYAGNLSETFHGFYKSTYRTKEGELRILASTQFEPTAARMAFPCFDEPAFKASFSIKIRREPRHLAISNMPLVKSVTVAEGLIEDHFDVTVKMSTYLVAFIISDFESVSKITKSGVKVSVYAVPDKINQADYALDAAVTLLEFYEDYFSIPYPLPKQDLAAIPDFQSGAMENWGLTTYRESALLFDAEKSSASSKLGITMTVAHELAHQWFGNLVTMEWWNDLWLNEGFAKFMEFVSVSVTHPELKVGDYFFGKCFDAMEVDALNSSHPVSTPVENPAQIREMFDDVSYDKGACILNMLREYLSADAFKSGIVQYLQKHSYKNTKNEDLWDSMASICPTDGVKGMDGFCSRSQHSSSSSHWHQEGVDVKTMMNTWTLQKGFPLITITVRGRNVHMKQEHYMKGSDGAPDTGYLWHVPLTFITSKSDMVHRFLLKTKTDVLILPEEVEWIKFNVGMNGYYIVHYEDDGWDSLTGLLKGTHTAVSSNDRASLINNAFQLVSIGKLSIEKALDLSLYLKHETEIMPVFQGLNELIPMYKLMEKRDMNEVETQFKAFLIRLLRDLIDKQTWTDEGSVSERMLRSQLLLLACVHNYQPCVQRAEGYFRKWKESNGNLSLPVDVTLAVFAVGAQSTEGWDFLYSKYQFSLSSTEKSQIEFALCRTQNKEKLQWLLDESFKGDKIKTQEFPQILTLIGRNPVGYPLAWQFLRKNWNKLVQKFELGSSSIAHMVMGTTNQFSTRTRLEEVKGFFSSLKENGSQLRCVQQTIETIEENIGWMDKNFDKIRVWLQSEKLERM
# PDI turbidity = PDI (human) enzyme inhibition; inhibition, % at 10 µM; PDI insulin aggregation turbidity, A650, 90 min; AID 588391; P07237; 350,000 compounds, 0.052% hits;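 active = mean inhibition across replicates of 30% or more, whatever share of single replicates reach that level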
# ERp5 block = ERp5 (human) disulfide isomerase inhibition | AID 651711 | ERp5 insulin aggregation, absorbance 650 nm, 90 min | 350,000 compounds, 0.05% hits | Q15084 | inhibition, % at 9.99 µM;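 active = mean replicate inhibition above about 25%, with every replicate also reaching it, limit read from the data, passing the limit was not always enough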
# PvdQ acylase = P. aeruginosa PvdQ acylase inhibition; purified PvdQ acylase, fluorescence plate reader; inhibition, % at 10 µM; 340,000 compounds, 0.063% hits; AID 488965; in the data active = inhibition above about 30%, passing the limit was not always enough;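 note: 0% = vehicle neutral wells and 100% = reference inhibitor wells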
# Starred values were filed as active, the others as inactive; i = inactive; ? = inconclusive; / = not tested or not shown.
SMILES,Rtt109 Vps75,ERAP1 HTS inh,PDI turbidity,ERp5 block,PvdQ acylase
O=C(NC1CCCCCCC1)c1cccc(Cl)c1,1,-2,3,2,74*
CN1CCc2cccc3c2[C@@H]1Cc1ccc(O)c(O)c1-3,60*,/,1,/,-14
Cn1c(C(=O)NCCN2CCOCC2)cc2c(=O)n3ccccc3nc21,i,-214,2,5,-32
C[C@@H]1CN([C@H](C)CO)C(=O)c2cccc(NC(=O)C3CCCCC3)c2O[C@@H]1CN(C)C(=O)Nc1cccc2ccccc12,/,1,/,-2,/
Fc1ccccc1C1CC(c2ccco2)=Nc2ccccc2S1 (centres undefined),83*,/,2,1,-3
C#CCOCCOCCOCCNc1nc(N2CCN(C(=O)C([C@@H](C)O)n3cc([C@@H](N)CCCCN)nn3)CC2)nc(N2CCN(C(=O)[C@H](CCCCN)n3cc([C@@H](N)CC(N)=O)nn3)CC2)n1 (some centres undefined),91*,-6,1,-8,-1
O=C(/C=C/c1cccs1)Nc1ccc([N+](=O)[O-])cc1,-3,/,-3,/,1
Cc1ccc(S(=O)(=O)N(C)C[C@@H]2Oc3ccc(NC(=O)CCCN(C)C)cc3CC(=O)N([C@@H](C)CO)C[C@H]2C)cc1,/,0,/,-4,/
CCCc1cc(=O)oc2c(CN3CCCC3)c(O)ccc12,i,/,8,/,-5
CCN1CCN(CCNC(=O)Nc2ccc([N+](=O)[O-])cc2)CC1,2,/,-1,2,-6
C[C@H]1CN([C@@H](C)CO)C(=O)c2cccc(NC(=O)c3cnccn3)c2O[C@@H]1CN(C)S(=O)(=O)c1cccs1,/,-1,/,3,/
COC(=O)C1=C(C)NC(C)=C(C(=O)OC)C1C(=O)OCC(=O)N1c2ccccc2CC1C (centres undefined),1,48*,-3,-3,-14
Cn1ccsc1=NC(=O)c1ccc([N+](=O)[O-])o1,0,-3,15,4,2
CC(=O)Nc1ccc(NC(=O)c2nc(S(=O)(=O)Cc3ccccc3)ncc2Cl)cc1,113*,-1,4,5,-4
CC1Cc2ccccc2N1C(=O)COC(=O)c1ccc(N(C)C)cc1 (centres undefined),-11,1,10,2,-15
O=C(O)c1cc(O)c2c(c1)[C@H]([C@H]1c3cc(C(=O)O)cc(O)c3C(=O)c3c(O[C@@H]4O[C@H](CO)[C@@H](O)[C@H](O)[C@H]4O)cccc31)c1cccc(OC3O[C@H](CO)[C@@H](O)[C@H](O)[C@H]3O)c1C2=O (some centres undefined),17,6,47*,-3,-3
CCCCN(C/C=C/c1ccccc1OC)Cc1ccccc1,64*,-1,1,3,2
CCCCCCCCCCOC(=O)Cn1c(COc2ccccc2)[n+](C)c2ccccc21,-5,49*,4,7,-8
COC(=O)[C@@H]1[C@@H](CO)[C@@H]2Cn3c(ccc(-c4cccc(C(=O)N(C)C)c4)c3=O)[C@@H]2N1C,/,8,/,2,/
C[C@@H]1CCCCO[C@H](CN(C)S(=O)(=O)c2ccccc2)[C@@H](C)CN([C@@H](C)CO)C(=O)c2cc(NC(=O)CCC(F)(F)F)ccc2O1,/,-1,/,7,/
CCOC(=O)Oc1c(OC)cc(C(=O)O[C@@H]2C[C@@H]3CN4CCc5c([nH]c6cc(OC)ccc56)[C@H]4C[C@@H]3[C@H](C(=O)OC)[C@H]2OC)cc1OC,-5,-3,35*,?,1
COc1cccc(C(=O)CC(C(=O)O)c2ccc(F)cc2)c1 (centres undefined),/,-1,8,-2,-15
CC(C(=O)NC1C=CS(=O)(=O)C1)N1C(=O)/C(=C/c2ccc(Cl)cc2)SC1=S (centres undefined),139*,-2,6,-3,-2
O=C(NCCCN1CCCC1)c1ccc(CS(=O)(=O)c2c(Cl)cccc2Cl)o1,1,0,-6,26*,-2
CSc1nnc(-c2cc[n+](C)cc2)n1CCO,6,102*,-7,-7,-2
SMILES,Rtt109 Vps75,ERAP1 HTS inh,PDI turbidity,ERp5 block,PvdQ acylase
CNC[C@H]1Oc2c(N)cccc2C(=O)N([C@@H](C)CO)C[C@H]1C,/,/,/,86*,/
CC(C)CC#Cc1cnc2c(c1)C(=O)N([C@H](C)CO)C[C@H](C)[C@H](CN(C)Cc1ccccc1C(=O)O)O2,/,0,/,37*,/
C[C@@H]1CN([C@@H](C)CO)C(=O)c2cc(C3=CCCC3)cnc2O[C@@H]1CN(C)Cc1ccccc1F,/,1,/,-1,/
CC(C)[C@H](NC(N)=O)C(=O)NNC(=O)COc1cccc(C(F)(F)F)c1,-2,54*,7,-4,-16
O=C(O)c1cccc(-c2ccc(/C=N/Nc3ccc([N+](=O)[O-])cc3)o2)c1,7,1,2,-1,5
O=C(C[C@@H]1C[C@H]2c3cc(NC(=O)C4CCC4)ccc3O[C@H]2[C@@H](CO)O1)NCC(F)(F)F,/,-1,/,77*,/
CN(Cc1ccccc1)C(=O)c1ncn(C)c1C(=O)N(C)Cc1ccccc1,-3,31*,-6,2,-9
